Reference: PubChem BioAssay (NCI)
The panel holds about 83,000 compounds, 20% with a hit somewhere; the sample as a whole holds those more often.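 Plates (96-well) were seeded with cells, treated with compound at one concentration, and incubated for 48 hours before percent growth was determined.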 Unmarked numbers belong to inactive results. The source made the active and inactive calls. The calls were made as follows: active = growth percent below 10; inactive = the rest.

Experiments:
Test in all cases: NCI-60 one-dose screen, 48 h (100 = growth as untreated, 0 = no growth, -100 = all killed)
NCI-H23 lung = conditions: 10 µM unless noted
NCI-H226 lung = conditions: 10 µM unless noted
NCI-H322M lung = conditions: 10 µM unless noted
HOP-62 NSCLC = conditions: 10 µM unless noted
HOP-92 NSCLC = conditions: 10 µM
NCI-H522 lung = conditions: 10 µM
A549/ATCC NSCLC = conditions: 10 µM unless noted
786-0 renal = conditions: 10 µM unless noted
COLO 205 colon = conditions: 10 µM unless noted
DU-145 prostate = conditions: 10 µM unless noted
K-562 leukemia = conditions: 10 µM unless noted
MALME-3M melanoma = conditions: 10 µM unless noted
MDA-MB-231 breast = conditions: 10 µM unless noted
RXF 393 renal = conditions: 10 µM unless noted
SF-268 CNS = conditions: 10 µM unless noted
SF-295 CNS = conditions: 10 µM unless noted
SF-539 CNS = conditions: 10 µM unless noted
UACC-257 melanoma = conditions: 10 µM unless noted
M14 melanoma = conditions: 10 µM unless noted
NCI-H460 lung = conditions: 10 µM unless noted

Row | SMILES | growth (NCI-H23 lung) | growth (NCI-H226 lung) | growth (NCI-H322M lung) | growth (HOP-62 NSCLC) | growth (HOP-92 NSCLC) | growth (NCI-H522 lung) | growth (A549/ATCC NSCLC) | growth (786-0 renal) | growth (COLO 205 colon) | growth (DU-145 prostate) | growth (K-562 leukemia) | growth (MALME-3M melanoma) | growth (MDA-MB-231 breast) | growth (RXF 393 renal) | growth (SF-268 CNS) | growth (SF-295 CNS) | growth (SF-539 CNS) | growth (UACC-257 melanoma) | growth (M14 melanoma) | growth (NCI-H460 lung) [%]
1 | Ic1ccc(SSc2ccc(I)cc2)cc1 | 98% | 90.6% | 100% | 108% | 90.7% | 86.7% | 74.1% | 92.6% | 124% | 103% | 95.5% | 114% | 87.8% | 99.7% | 59.2% | 77.5% | 86.1% | 88.1% | 104% | –
2 | CCCCN(CCCC)c1ccc(C(=O)O)cc1 | 98.1% | 99.5% | 98.4% | 98% | – | – | – | 99.4% | 98.8% | 101% | 107% | 74% | 120% | 105% | 101% | 97.7% | 109% | – | 103% | 104
3 | CCOc1ccc(Br)cc1/C=C(\C#N)c1ccc([N+](=O)[O-])cc1 | 87.6% | 81.2% | 77.4% | 22.1% | – | – | – | 86.3% | 97.2% | 80.4% | 80.6% | 62.2% | 61.2% | 66.7% | 60.9% | 76.5% | 81.1% | – | 101% | 82.2
4 | CCN(CC)CCNc1ncnc2c1cnn2-c1ccc(Cl)cc1 | 76.5% | 100% | 92.8% | 114% | – | – | – | 106% | 15.9% | 94.5% | 45% | 88.9% | 61.1% | – | 81.7% | 85.7% | 70% | – | – | 85
5 | CC([C@H]1CCC2C3CCC4C[C@@H](N)CC[C@]4(C)C3CC[C@@]21C)N(C)C (some centres not stated) | 77.1% | 112% | 77.3% | 104% | 53.1% | 102% | 86.1% | 71.7% | 6.07% (active) | 88.7% | 21.2% | 5.88% (active) | 58% | 24.3% | 37.1% | 76.6% | 13.1% | -7.66% (active) | -6.67% (active) | –
6 | CC(C)(C)OC(=O)N1C/C(=C\c2ccccc2)C(=O)/C(=C/c2ccccc2)C1 | 103% | 81.6% | 92.6% | 96.4% | 69.4% | 72% | 92.7% | 81.6% | – | 112% | 74.8% | 113% | 79.9% | 102% | 81.4% | 99.5% | 104% | 91.4% | 98.3% | –
7 | C/C=C(/C)C(=O)OC1C=C(CO)C(=O)C(OC(=O)C(C)(O)C(C)Cl)C1C(C)C (configuration not stated) | -50.1% (active) | -19.4% (active) | -10.6% (active) | -1.29% (active) | -50.2% (active) | -34.4% (active) | -18% (active) | -72.1% (active) | – | 3.58% (active) | 1.56% (active) | -76.6% (active) | -5.1% (active) | -63.6% (active) | 10.4% | -41.4% (active) | -43.7% (active) | -19.7% (active) | -56.4% (active) | –
8 | COc1ccccc1CNCCCN1C(=O)c2ccc3c4c(ccc(c24)C1=O)C(=O)N(CCCNCc1ccccc1OC)C3=O | -72.8% (active) | -64.7% (active) | -46.6% (active) | -35.9% (active) | -19.5% (active) | -90% (active) | -86.5% (active) | -50% (active) | -6.12% (active) | -81.4% (active) | -44.2% (active) | -73.6% (active) | -13.1% (active) | -93.9% (active) | -64.4% (active) | -56.3% (active) | -70.7% (active) | -97.9% (active) | -61.9% (active) | –
9 | O=C1c2cc([N+](=O)[O-])ccc2-c2cc(Cl)c(NC(=O)C(F)(F)F)cc21 | 95.3% | 101% | 103% | 106% | 99.4% | 113% | 108% | 108% | 95.9% | 112% | 88.6% | – | 109% | 87.5% | 107% | 111% | 95.4% | 128% | 110% | –
10 | COc1ccccc1C(=O)Nc1cccc(-c2cc(=O)c3c(OC)c(OC)c(OC)cc3o2)c1 | 62.4% | 58.4% | 43.6% | 57.8% | -0.39% (active) | 44.3% | 48.2% | 45.3% | – | 44.9% | 36.4% | 65.5% | 51.3% | 59% | 54.5% | 59.2% | 63.8% | 61.5% | 41.5% | –
11 | CSC1=Nc2c(c(C)c(-c3ccccc3)n2CCCCl)C2=NC(=O)CN12 | 77.6% | 79.3% | 82.1% | 64.3% | 64.7% | 55.8% | 74.1% | 77.9% | 79.1% | 94.8% | 19.3% | 82.8% | 65.2% | 94.7% | 77% | 43.3% | 61.7% | 83.8% | 30.8% | –
12 | C/C=C(/C)C(=O)OC1C=C(CO)C(=O)C(OC(=O)C2(C)OC2C)C1C(C)C (configuration not stated) | -63.1% (active) | -36.4% (active) | -3.37% (active) | 0.921% (active) | -35.1% (active) | -79.5% (active) | -23.5% (active) | -89.7% (active) | – | 6.72% (active) | 1.51% (active) | -77.4% (active) | 1.48% (active) | -74.3% (active) | 13.3% | -20.5% (active) | -65.6% (active) | -9.59% (active) | -49.2% (active) | –
13 | N#Cc1ccc(NC2c3ccccc3CC2O)cc1 (configuration not stated) | 101% | 102% | 114% | 105% | 85% | 104% | 106% | 108% | 108% | 110% | 90.4% | – | 114% | 89.6% | 115% | 114% | 102% | 125% | 106% | –
14 | COC(=O)C1CC(=O)N(C(=O)Nc2ccc(Cl)cc2Cl)C1 (configuration not stated) | 98.8% | 94.6% | 108% | 85.5% | 83.1% | 80.3% | 96.3% | 92.4% | – | 114% | 92.8% | 108% | 95.3% | 120% | 101% | 96.7% | 99.6% | 96.6% | 94.1% | –
15 | CC1=C(C)C[C@]2(C(=O)O[C@H]3CCCC[C@@H]32)[S@](=O)C1 | 97.9% | 109% | 106% | 106% | 105% | 82.9% | 96.5% | 102% | 108% | 107% | 102% | 110% | 125% | 112% | 96.4% | 106% | 114% | 97.7% | 103% | –
16 | CCCCCCCCCCCCCCCCC(=O)O.CCCCCCCCCCCCCCCCCC(=O)O.CCCCCCCCCCCCCCCCCC(=O)O.CCCCCCCCCCCCCCCCCC(=O)O.CCCCCCCCCCCCCCCCCC(=O)O.CO[CH-]OC12COC1CC(O)C1(C)C(O)C(OC(C)O)C3=C(C)C(OC(=O)C(O)C([NH-])c4ccccc4)CC(O)(C(OC(=O)c4ccccc4)C21)C3(C)C.[Cu+].[Zn].[Zn].[Zn].[Zn].[Zn] (configuration not stated) | 43.6% | 73.2% | 28.6% | 56.4% | 41.5% | 16.4% | 27.8% | 41.7% | 14.7% | – | 8.31% (active) | 69.5% | 13.8% | 24.3% | 47.6% | 16.5% | – | 80.6% | 35.5% | –
17 | C/C=C(/C)C(=O)OC1C=C(CO)C(=O)C(OC(=O)/C(C)=C\C)C1C(C)C (configuration not stated) | -66.3% (active) | -0.591% (active) | -90.3% (active) | -31.4% (active) | -72.8% (active) | -52.8% (active) | -9.36% (active) | -88.6% (active) | – | -90.9% (active) | -18.3% (active) | -91.2% (active) | -61.2% (active) | -79.2% (active) | -57.3% (active) | -54.3% (active) | -92.1% (active) | -48.8% (active) | -84.7% (active) | –
